Reference: PubChem BioAssay (NCI)
Compounds without any hit were thinned out: in the full panel of roughly 79,000, 15% have a hit. Values without a mark were called inactive. Activity calls are given as the source filed them. No stated cut-off is given here; in the data, active means growth inhibition above about 70%; inactive means the rest.

Key:
[1] = NCI Yeast Anticancer Drug Screen. Data for the rad50 strain (AID 155);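 further: 0% = growth of vehicle-only cultures of the same strain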; conditions: S. cerevisiae rad50 strain growth inhibition, active compounds read high
Summary of the method: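 Relative growth inhibition (compound vs vehicle) was measured in yeast with a defined repair-gene alteration.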

[2] = NCI Yeast Anticancer Drug Screen. Data for the mec2-1 strain (AID 157); conditions: S. cerevisiae mec2-1 strain, active compounds read high
Summary of the method: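 Compounds were applied to mec2-1 yeast cells. Their growth was then compared with that of vehicle-treated cultures to give growth inhibition.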

[3] = NCI Yeast Anticancer Drug Screen. Data for the sgs1 mgt1 strain (AID 161);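 further: 0% = growth of cultures given vehicle only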; conditions: S. cerevisiae sgs1 mgt1 strain, active compounds read high
Summary of the method: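 Yeast cells carrying a defined DNA-repair defect were exposed to test compounds. Growth inhibition was measured relative to vehicle-treated controls.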

[4] = NCI Yeast Anticancer Drug Screen. Data for the cln2 rad14 strain (AID 165);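 further: 0% = growth equal to vehicle treated cultures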; conditions: S. cerevisiae cln2 rad14 strain, active compounds read high
Summary of the method: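 Strain: cln2 rad14 yeast, altered in cell cycle control and DNA damage repair. Read-out: growth inhibition vs vehicle.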

[5] = NCI Yeast Anticancer Drug Screen. Data for the bub3 strain (AID 167); conditions: S. cerevisiae bub3 mutant strain, active compounds read high
Summary of the method: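 Screening used yeast with an engineered genetic alteration affecting cell cycle control. Compound-exposed cultures were compared with vehicle cultures, and reduced growth was taken as inhibition.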

[6] = NCI Yeast Anticancer Drug Screen. Data for the mlh1 rad18 strain (AID 175); conditions: S. cerevisiae mlh1 rad18 strain growth inhibition, active compounds read high
Summary of the method: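 A repair-deficient yeast strain is exposed to test compound, and growth is scored relative to vehicle-treated controls.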

[7] = at 5.0 µM (retest, dose inferred, filed as 0.5)
[8] = at 50.0 µM (retest, dose inferred, filed as 5.0)

SMILES	growth inhibition [1, 7]	growth inhibition [1, 8]	growth inhibition ([1]; at 50.0 µM)	growth inhibition [2, 7]	growth inhibition [2, 8]	growth inhibition ([2]; at 50.0 µM)	growth inhibition [3, 7]	growth inhibition [3, 8]	growth inhibition ([3]; at 50.0 µM)	growth inhibition [4, 7]	growth inhibition [4, 8]	growth inhibition ([4]; at 50.0 µM)	growth inhibition [5, 7]	growth inhibition [5, 8]	growth inhibition ([5]; at 50.0 µM)	growth inhibition [6, 7]	growth inhibition [6, 8]	growth inhibition ([6]; at 50.0 µM)
CC(CCCN(C)Cc1ccccc1)Nc1ccnc2cc(Cl)ccc12 (centres undefined)	88% (active)	99% (active)	99% (active)	53%	100% (active)	98.3% (active)	99% (active)	99% (active)	99.5% (active)	41%	99% (active)	99.4% (active)	86% (active)	99% (active)	99.5% (active)	99% (active)	99% (active)	98% (active)
CSC(=S)N/N=C\C(C)=N/N=C(N)N	14%	92% (active)	94% (active)	16%	93% (active)	74.5% (active)	53%	92% (active)	85.4% (active)	-14%	89% (active)	18.9%	-4%	92% (active)	86.4% (active)	30%	90% (active)	93.7% (active)
Cc1nc(-c2ccc(N=Cc3ccc(N(CCOS(C)(=O)=O)CCOS(C)(=O)=O)cc3Cl)cc2)c(C)s1	1%	33%	40.1%	-68%	-1%	13.1%	2%	17%	55.3%	6%	-4%	-9.2%	0%	-1%	-8.8%	4%	37%	73% (active)
Cc1ccc(S(=O)(=O)NNC(=O)c2sc(-c3nc(C)c(C(=O)NNS(=O)(=O)c4ccc(C)cc4)s3)nc2C)cc1	2%	98% (active)	7.3%	2%	99% (active)	8%	5%	99% (active)	83.5% (active)	8%	98% (active)	-43.5%	8%	98% (active)	14.3%	2%	98% (active)	15%
CCC1=C(c2ccccc2)C(O)(c2ccccc2)C(CC)C1=O (centres undefined)	-3%	99% (active)	94% (active)	-5%	99% (active)	92.5% (active)	-7%	99% (active)	97.3% (active)	5%	99% (active)	92.2% (active)	-4%	99% (active)	97.7% (active)	-2%	98% (active)	97.8% (active)
c1ccc(COc2ccc(C[P+](c3ccccc3)(c3ccccc3)c3ccccc3)cc2)cc1	97% (active)	100% (active)	99.3% (active)	98% (active)	100% (active)	99.5% (active)	99% (active)	100% (active)	99.7% (active)	98% (active)	98% (active)	99.6% (active)	99% (active)	99% (active)	99.5% (active)	99% (active)	99% (active)	99.3% (active)
O=C1OC(=O)C2C=CC=CC12 (centres undefined)	2%	-5%	50%	-1%	-9%	-8.45%	2%	4%	-7.9%	-1%	-6%	-74.8%	-3%	2%	6.15%	14%	2%	-12.2%
COc1cc2c(cc1OC)C(C)N(C)c1c-2c(OC(C)=O)cc2cc(OC)c(OC)cc12 (centres undefined)	2%	52%	82.5% (active)	-4%	64%	87.4% (active)	-4%	67%	64.2%	-8%	49%	19.6%	-4%	72% (active)	42.2%	-3%	54%	70.5% (active)
COc1ccc(Cl)c(-c2cc(OC)c(N=N/C(=N/Nc3ccc([N+](=O)[O-])cc3)c3ccc([N+](=O)[O-])cc3)cc2Cl)c1	95% (active)	19%	70.9% (active)	98% (active)	4%	45.5%	44%	-18%	60.2%	74% (active)	0%	50.2%	99% (active)	5%	44.5%	98% (active)	17%	76.1% (active)
Oc1cc(Br)cc2cccnc12	99% (active)	99% (active)	87.7% (active)	98% (active)	99% (active)	92% (active)	98% (active)	99% (active)	84.3% (active)	99% (active)	99% (active)	89.5% (active)	99% (active)	99% (active)	88.7% (active)	99% (active)	99% (active)	83.8% (active)
O=C(/C=C(\OB(F)F)c1ccccc1)c1ccccc1	-2%	-4%	100% (active)	-18%	-19%	98.9% (active)	-4%	2%	97.4% (active)	-8%	4%	98.4% (active)	2%	-1%	98.2% (active)	1%	-13%	97.9% (active)
COc1ccc(-c2nnc(C)nc2-c2ccc(OC)cc2)cc1	3%	-1%	22.1%	-1%	7%	1.2%	3%	19%	23.2%	-6%	-1%	17.6%	14%	41%	81.6% (active)	0%	2%	13.2%
CCOc1ccccc1/C=N/Nc1nnc(N/N=C/c2ccccc2OCC)c2ccccc12	0%	42%	44%	9%	64%	48.8%	-24%	38%	41.5%	-10%	58%	45.2%	-4%	54%	44.2%	7%	80% (active)	43.9%
O=C(O)/C=C/c1ccc2c(c1)CCCC2	0%	83% (active)	90.1% (active)	-8%	66%	73% (active)	3%	79% (active)	73.5% (active)	-28%	70% (active)	85.3% (active)	-11%	70% (active)	64%	-19%	87% (active)	62.9%
CC(C)Cc1ccc(C(C)/C=C2\CCC(CN3CCCCC3)C2=O)cc1 (centres undefined)	93% (active)	98% (active)	92.3% (active)	90% (active)	99% (active)	94.2% (active)	84% (active)	98% (active)	94.2% (active)	80% (active)	99% (active)	92.7% (active)	98% (active)	98% (active)	93.2% (active)	94% (active)	98% (active)	89.6% (active)
Cc1cc(OCCl)ccc1[N+](=O)[O-]	-2%	26%	30.4%	-2%	32%	25.6%	-16%	67%	39.1%	-1%	55%	15.6%	15%	58%	19.9%	1%	80% (active)	74.8% (active)
CC(=O)c1ccc([N+](=O)[O-])o1	19%	98% (active)	96.5% (active)	22%	99% (active)	92.2% (active)	11%	61%	91.3% (active)	0%	97% (active)	86.9% (active)	21%	99% (active)	92.5% (active)	38%	99% (active)	98.4% (active)
CCOC(=O)C(Br)C(Br)c1cccc(Cl)c1 (centres undefined)	53%	99% (active)	99.5% (active)	64%	99% (active)	99.7% (active)	84% (active)	99% (active)	99.8% (active)	31%	99% (active)	99.4% (active)	57%	99% (active)	99.8% (active)	84% (active)	99% (active)	99.5% (active)
